Screening data (PubChem BioAssay)
This is one part of a sample in which hits are shown more often than they occur.
Pf Dd2 inh: inhibitors of Plasmodium falciparum Dd2 growth | P. falciparum Dd2 growth, SYBR Green, 72 h | Potency, µM (series often up to 28.9 µM), for the others: at the top dose activity, negative = inhibition, most hits filed as inhibitors | actives 4.3% (n = 120,000); active = well fitted inhibition curve with a large enough effect;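 also: plate controls were DMSO vehicle for no effect and reference drug for full effect; nearly all actives have a fitted effect of over 65% in size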
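Readout: SYBR Green fluorescence, 485 nm excitation, 535 nm emission, after ~16 h lysis at 37C. Before that, Dd2-infected red cells (2.5% hematocrit) grew 72 h with compound, 29 uM top final concentration.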
Numbers without * were called inactive; [ ] = remark or other dose. Potency is read from the fitted curve at half-maximal effect.

For CCC(Sc1nc2c(sc3ccccc32)c(=O)n1CCc1ccccc1)C(=O)N(CC)CC (stereo not drawn) the results were Pf Dd2 inh 24%.
Screening CC(C)c1ccc(CC(=O)N2CCCc3ncc(C(=O)NCCN4CCCC4)cc32)cc1 returned Pf Dd2 inh -7%[44.1 µM].
CC1CCC(NC(=O)c2ccc3c(c2)N(Cc2ccccc2F)C(=O)c2ccccc2S3=O)CC1 (stereo not drawn) was read as Pf Dd2 inh 10µM*.
`O=C(CCc1ccccc1)NCCC1CCN(C(=O)Nc2ccccc2)CC1` gave Pf Dd2 inh inactive.
`C=C[C@H]1CN2CC[C@H]1C[C@@H]2CNCc1ccc(N(C)C)cc1` gave Pf Dd2 inh inactive.
For CCC(CC)c1cc([C@H]2CN3CC[C@H]2C[C@@H]3CNC(C)=O)nc(-c2ccncc2)n1 the results were Pf Dd2 inh 2µM*.
Screening O=C(Cn1cc(SCc2ccccc2F)c2ccccc21)N1CCCCC1 returned Pf Dd2 inh -18%.
Screening COc1ccc(Nc2c3c(nc4ccc(NC(=O)/C=C/c5cccc(OC)c5OC)cc24)CCCC3)cc1OC returned Pf Dd2 inh 4µM*.
CN1CCC2(CC1)Cc1ccccc1CN([S+](C)(=O)[O-])C2 was read as Pf Dd2 inh -27%.
`CC(C)c1ccc(C2c3c(oc4ccc(Cl)cc4c3=O)C(=O)N2CCCN2CCOCC2)cc1` (stereo not drawn) gave Pf Dd2 inh 6.3µM*.
Screening COc1cc2c(cc1OC1CCCC1)NC(=O)C21CCN(Cc2ccncc2)CC1 returned Pf Dd2 inh -4%[44.1 µM].
Screening O=C(NCc1ccco1)c1ccc(Cn2c(SCc3ccc(F)cc3)nc3cccnc32)cc1 returned Pf Dd2 inh inactive.
For OC1(CN2CCN(c3nccs3)CC2)CNCCOC1 (stereo not drawn) the results were Pf Dd2 inh inactive.
For Cc1ccn2c(Nc3ccc(F)cc3)c(-c3ccccn3)nc2c1 the results were Pf Dd2 inh 4.5µM*.
For Cc1ccc(-c2c(CN3CCN(c4cc(C)ccc4C)CC3)csc2C)cc1 the results were Pf Dd2 inh 10µM*.
Cc1ccc(NC(=O)c2nc(S(C)(=O)=O)ncc2N(Cc2ccc(C(C)(C)C)cc2)Cc2ccco2)cc1C was read as Pf Dd2 inh 7.1µM*.
CN(Cc1ccc2ncccc2c1)C(=O)c1ccc(C2CCNC2)cc1 (stereo not drawn) was read as Pf Dd2 inh -16%.
For Cc1ccccc1NC(=O)N1CCC(CCNC(=O)Cc2ccccc2F)CC1 the results were Pf Dd2 inh 6%.
`Cc1cnc(CC2CCN(S(=O)(=O)c3ccccc3)C2)n1C(C)C` (stereo not drawn) gave Pf Dd2 inh 3.2µM*.
`COCCOc1ccc2c(n1)CCN(C(=O)c1ccnn1C)C2` gave Pf Dd2 inh 42%.
`COc1nc2c(cc1CNC(=O)c1cnc(C)nc1)C(=O)N(C1CCCC1)C2` gave Pf Dd2 inh -3%.
`Cc1cc(CN2CCC3(C2)NC(=O)c2ccccc2O3)no1` (stereo not drawn) gave Pf Dd2 inh -18%[44.1 µM].
Cc1ccc2nc(N(Cc3cccnc3)C(=O)c3ccc4c(c3)OCCO4)sc2c1 was read as Pf Dd2 inh inactive.
For Cc1cc2c(n1-c1ccc(C(=O)NCCc3ccccc3)cc1)CCC(C)C2 (stereo not drawn) the results were Pf Dd2 inh -21%.
Screening Cc1ccccc1Oc1c(CCC(=O)N2CCSCC2)c(C)nn1-c1ccc(F)cc1 returned Pf Dd2 inh inactive.
For c1ccc(Nc2cc3c(cn2)CN(Cc2cnc[nH]2)CCN3)cc1 the results were Pf Dd2 inh -5%[44.1 µM].
O=C(CC1CCCN(c2cnn(CC3CC3)c(=O)c2)C1)NCc1cc(F)ccc1F (stereo not drawn) was read as Pf Dd2 inh inactive.
Screening O=C(COc1ccccc1)N1CCC2(CC1)CN(Cc1ccccc1)CC2CO (stereo not drawn) returned Pf Dd2 inh 5µM*.
`Cc1cn2nnc(C(=O)NCCC3=CCCCC3)c2c(=O)[nH]1` gave Pf Dd2 inh 10µM*.
O=C(NCc1ccncc1)c1c(OCC2CC2)cc(=O)n2c1CCCCC2 was read as Pf Dd2 inh -10%.
`CN(Cc1ccc(F)cc1)CC1CCCCC1` gave Pf Dd2 inh 23%[44.1 µM].
COc1ccc(CNC(=O)c2cc3c(n2C)CCN(Cc2ccccc2)C3)cc1OC was read as Pf Dd2 inh -26%.
Screening COc1cc2c(cc1OC1CCCC1)NC(=O)C21CCN(c2cc(NC3CC3)ncn2)CC1 returned Pf Dd2 inh -23%.
`COc1cccc(C2Cn3nnc(-c4nc(-c5ccc(OC(C)C)cc5)no4)c3CO2)c1` (stereo not drawn) gave Pf Dd2 inh -20%.
O=C(C1CC1)N1CCCN(C(=O)C2(c3ccccc3)CC2)c2ccccc21 was read as Pf Dd2 inh inactive.
Screening CCc1cccc(OCC(=O)Nc2ccc(S(=O)(=O)Nc3ncccn3)cc2)c1 returned Pf Dd2 inh 0%.
`O=C(Cn1nc2c(cc1=O)CCCCC2)Nc1ccccc1Cl` gave Pf Dd2 inh -10%.
Screening O=C(NCc1ccc(F)cc1)C1CCc2nnc(C3CCN(C(=O)c4ccccc4)CC3)n21 (stereo not drawn) returned Pf Dd2 inh 18%.
Screening COc1cc(NC(=O)Cn2cccc2-c2nc(-c3ccc(F)cc3)no2)cc(OC)c1OC returned Pf Dd2 inh 41%.
For COC(=O)N1CCC2(CC1)Cc1ccccc1NC2=O the results were Pf Dd2 inh -17%[44.1 µM].
CCc1cc(C(=O)NCc2ccc(F)cc2)no1 was read as Pf Dd2 inh 8%.
Screening COC(=O)[C@H](Cc1ccc(OC)cc1)NC(=O)[C@H]1CN(S(=O)(=O)c2ccccc2)CCN1C(=O)NC1CCCCC1 returned Pf Dd2 inh 11µM*.
For O=[S+]1([O-])NC2(CCN(Cc3cccc4ccccc34)CC2)CNc2ccccc21 the results were Pf Dd2 inh -12%.
`CCOc1ccc2c(n1)CCN(C(=O)c1ccccc1OC)C2` gave Pf Dd2 inh 20%.
For CC(C)=CCC1(CO)CCCN(C(=O)c2cccn2C2CC2)C1 (stereo not drawn) the results were Pf Dd2 inh -10%.
CCc1ccc(C(=O)c2cnc3ccc(C)cc3c2S(=O)(=O)c2ccc(OC)cc2)cc1 was read as Pf Dd2 inh 11µM*.
Screening NC(=O)NCc1cn(C2CCN(C(=O)C3CCCCCC3)CC2)nn1 returned Pf Dd2 inh -1%.
For CCOC(=O)C1CCN(c2c(C(=O)c3ccc(OCC)cc3)cnc3ccc(OC)cc23)CC1 the results were Pf Dd2 inh 10µM*.
`COC(=O)[C@@H](C)NC(=O)[C@H]1CN(S(=O)(=O)c2ccccc2)CCN1C(=O)NC1CCCCC1` gave Pf Dd2 inh 14%.
COc1ccc(/C=C/C(=O)Nc2ccc3nc4c(c(Nc5ccccc5OC)c3c2)CCCC4)cc1 was read as Pf Dd2 inh 1.3µM*.
`O=C(c1cccc(-c2ncc[nH]2)c1)N1CCCC(O)(CN2CCCC2)C1` (stereo not drawn) gave Pf Dd2 inh 10%.
For CCc1ccc(CNC(=O)c2ccc3c(c2)nc2n3CCC(C)C2)cc1 (stereo not drawn) the results were Pf Dd2 inh 13%.
